{
  "source": "PubChem BioAssay AID493170",
  "about": "(National Center for Advancing Translational Sciences (NCATS), 2011)",
  "note": "Records with an inconclusive call do not appear. Unmarked numbers belong to inactive results. Calls of active or inactive are those of the source. Calls follow the shape of the dose curve; as a rule, active = well fitted inhibition curve with a large enough effect; inconclusive = small, poorly fitted or top-dose-only effect, or effect the other way; inactive = flat fitted curve, though single readings scatter. % is scaled to controls: 0 for no effect and ±100 for the full control effect; potency is read from the fitted curve at half-maximal effect.",
  "data": [
    {"target": "Ubiquitin carboxyl-terminal hydrolase 2 (Homo sapiens) (UniProt O75604)", "sequence (O75604 whole entry, looked up)": "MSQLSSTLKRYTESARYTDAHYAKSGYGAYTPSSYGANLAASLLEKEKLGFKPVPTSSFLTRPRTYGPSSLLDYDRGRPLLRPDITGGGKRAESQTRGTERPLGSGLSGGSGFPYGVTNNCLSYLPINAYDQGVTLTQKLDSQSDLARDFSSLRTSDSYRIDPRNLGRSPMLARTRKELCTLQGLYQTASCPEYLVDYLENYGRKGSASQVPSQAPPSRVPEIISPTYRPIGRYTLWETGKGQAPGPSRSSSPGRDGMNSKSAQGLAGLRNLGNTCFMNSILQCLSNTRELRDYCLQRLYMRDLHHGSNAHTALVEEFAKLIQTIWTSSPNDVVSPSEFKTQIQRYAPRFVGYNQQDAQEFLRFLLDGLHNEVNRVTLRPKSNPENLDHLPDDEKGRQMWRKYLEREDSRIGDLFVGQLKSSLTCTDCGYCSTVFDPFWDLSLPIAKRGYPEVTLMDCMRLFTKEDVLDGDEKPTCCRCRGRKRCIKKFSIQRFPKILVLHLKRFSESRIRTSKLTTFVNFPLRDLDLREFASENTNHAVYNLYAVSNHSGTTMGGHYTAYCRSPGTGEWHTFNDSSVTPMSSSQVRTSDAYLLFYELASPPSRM", "assay": "Ub-rhodamine 110 based assay for inhibitors Ubiquitin-specific Protease USP2a; also: nearly all actives have a fitted effect of over 50% in size", "conditions": "USP2a Ub-rhodamine110 cleavage, fluorescence; series mostly up to 38.3 µM; activity change, negative = inhibition: at the top concentration", "how_it_was_run": "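Kinetic fluorescence (485/531 nm) read each minute over 7 min after adding Ub-Rhod110 (150 nM final) to USP2a (5 nM final). The enzyme had 30 min RT exposure to compounds beforehand in Tris pH 8.0 buffer with CaCl2, CHAPS and beta-ME.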", "units": {"activity change, negative = inhibition": "%"}, "values": [
      {"smiles": "CCOc1ccccc1C(=O)N[C@H](C(=O)Nc1ccc(OC)c(S(=O)(=O)N2CCOCC2)c1)C(C)C", "activity change, negative = inhibition": -7.42},
      {"smiles": "Cc1ccc(C(=O)Nc2nnc(CC(=O)N/N=C/c3ccc(O)c(O)c3)s2)cc1", "Potency": "4.47 µM (active)"},
      {"smiles": "Cc1ccc(-c2c(C#N)c(N)nc3c2CCCCC3)o1", "activity change, negative = inhibition": -15.5},
      {"smiles": "Cc1csc(NC(=O)CCn2c(=O)sc3ccccc32)n1", "activity change, negative = inhibition": -7.06},
      {"smiles": "O=C(CC1Oc2ccccc2NC1=O)NCc1ccc(Cl)cc1", "note": "(stereo not given)", "activity change, negative = inhibition": -16.5},
      {"smiles": "O=C(CSc1nnc(SCc2ccccc2)s1)N/N=C/c1c[nH]c2ccccc12", "Potency": "10 µM (active)"},
      {"smiles": "CCN=C1SC(C(=O)Nc2cccc(OCC)c2)CC(=O)N1CC", "note": "(stereo not given)", "activity change, negative = inhibition": -2.14},
      {"smiles": "C=CC[C@H](CC(=O)N[C@H](CO)Cc1ccccc1)C(=O)N[C@H](COC(=O)[C@@H](CC=C)CC(=O)OC(C)(C)C)Cc1c[nH]c2ccccc12", "activity change, negative = inhibition": -11.3},
      {"smiles": "CSc1cccc(NC(=O)c2ccccc2N(C)S(C)(=O)=O)c1", "activity change, negative = inhibition": 1.08},
      {"smiles": "COc1ccc(NC(=S)NC(=O)/C=C/c2ccco2)cc1", "activity change, negative = inhibition": -1.65},
      {"smiles": "Cc1ccc(S(=O)(=O)N2[C@@H](c3ccc(C(C)(C)C)cc3)C(C(=O)O)=CC[C@H]2c2ccc(Cl)c(Cl)c2)cc1", "Potency": "10 µM (active)"},
      {"smiles": "CCOC(=O)c1[nH]c2ccc(OC)cc2c1NC(=O)CCN1CCC(C)CC1", "activity change, negative = inhibition": -3.42},
      {"smiles": "Cc1cc(-c2csc(NC(=O)c3ccc(=O)[nH]c3)n2)c(C)n1Cc1ccccc1", "Potency": "12.6 µM (active)"},
      {"smiles": "Cc1ccc(-c2nc(N/N=C/c3ccncc3)c3ccccc3n2)cc1", "Potency": "11.2 µM (active)"},
      {"smiles": "CCOC(=O)C1CCCN(C(=O)c2cc(-c3ccco3)nc3ccccc23)C1", "note": "(stereo not given)", "Potency": "4.47 µM (active)"}
    ]}
  ]
}
